This note sets out measurements from PubChem BioAssay (NCI).

Test systems include RPMI-8226 leukemia; OVCAR-5 ovarian; OVCAR-4 ovarian; SK-OV-3 ovarian; IGROV1 ovarian; OVCAR-3 ovarian; HS 578T breast; NCI/ADR-RES ovarian; T-47D breast; BT-549 breast; MDA-MB-435 melanoma; SW-620 colon; MCF7 breast; HCT-116 colon; HCC-2998 colon; KM12 colon; OVCAR-8 ovarian.
Common to all, as to assay: NCI-60 one-dose screen, 48 h (100 = growth as untreated, 0 = no growth, -100 = all killed)
What all share (settings): 10 µM unless noted

About 83,000 compounds went through this panel and 20% of them were active in at least one assay; those are over-represented in the sample as a whole.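 Activity criterion: percent growth below 10, measured after cells in 96-well plates were exposed to a single compound concentration for 48 hours.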 Unmarked numbers belong to inactive results. Calls of active or inactive are those of the source.

For the molecule `CC1=Nc2cnc(Nc3ccc(N4CCCCC4)cc3)nc2Nc2ccccc21`, the growth is 34.3% with RPMI-8226 leukemia; 82.7% in the experiment with OVCAR-5 ovarian; 52.2% in the experiment on OVCAR-4 ovarian; 104% in the experiment with SK-OV-3 ovarian; 63.3% with IGROV1 ovarian; 94.9% with OVCAR-3 ovarian. The growth is 84.5% with HS 578T breast; 62.6% with NCI/ADR-RES ovarian; 46.9% with T-47D breast; 42.5% in the experiment on BT-549 breast; 89.7% in the experiment with MDA-MB-435 melanoma; 96% with SW-620 colon. Moreover, the growth in the experiment on MCF7 breast is 72.5%; in the experiment on HCT-116 colon, 59%; in the experiment with HCC-2998 colon, 106%; in the experiment with KM12 colon it was 54.9%.
As to `Cc1cc(O)cc(-c2nn(C)cc2-c2cc(N3CCOCC3)nc(-c3cccnc3)n2)c1`, the growth is 38.2% in the experiment with RPMI-8226 leukemia; 47.1% with OVCAR-8 ovarian; 84.6% with OVCAR-5 ovarian; 73.1% with OVCAR-4 ovarian; 38.5% in the experiment on SK-OV-3 ovarian; 45% with IGROV1 ovarian. The growth with OVCAR-3 ovarian is 8.62% (active); in the experiment on HS 578T breast, 20.5%; with NCI/ADR-RES ovarian, 45.9%; in the experiment with T-47D breast it was 28.8%; in the experiment on BT-549 breast, 36.3%; with MDA-MB-435 melanoma, 3.68% (active). Besides, the growth in the experiment with SW-620 colon was 38.4%; with MCF7 breast, 14.9%; with HCT-116 colon it was 17.3%; in the experiment on HCC-2998 colon, 63%; in the experiment with KM12 colon it was 28.9%.
With `Clc1cccc(C2Cc3cnccc3-c3[nH]c4ccncc4c32)c1` (stereo unspecified), the growth in the experiment on RPMI-8226 leukemia is 14.1%; with OVCAR-8 ovarian, 56.4%; with OVCAR-5 ovarian it was 86.4%; with OVCAR-4 ovarian it was 36.2%; in the experiment with SK-OV-3 ovarian, 50.9%; with IGROV1 ovarian, 52.7%. Also, the growth in the experiment with OVCAR-3 ovarian is 42.2%; in the experiment on HS 578T breast, 85%; in the experiment on NCI/ADR-RES ovarian, 47.7%; with T-47D breast, 34.4%; in the experiment with BT-549 breast it was 50.1%; in the experiment with MDA-MB-435 melanoma it was 39.5%. The growth is 44.7% in the experiment with SW-620 colon; 20.4% in the experiment with MCF7 breast; 32.5% in the experiment with HCT-116 colon; 76.7% with HCC-2998 colon; 44.3% with KM12 colon.
Regarding `CCN(CCNc1ccc(C)c2sc3cc(Cl)ccc3c(=O)c12)CC(C)(C)O`, the growth in the experiment on RPMI-8226 leukemia is 49.4%; in the experiment on OVCAR-5 ovarian, 70.2%; with OVCAR-4 ovarian, 72.8%; in the experiment with SK-OV-3 ovarian, 45.1%; with IGROV1 ovarian it was 50.7%; with OVCAR-3 ovarian it was 91.7%. In addition, the growth in the experiment on HS 578T breast is 79.3%; in the experiment on NCI/ADR-RES ovarian, 74.6%; in the experiment on T-47D breast, 69.5%; in the experiment on BT-549 breast it was 84.9%; with MDA-MB-435 melanoma it was 35.2%; with SW-620 colon, 82.2%. In addition, the growth is 58.5% in the experiment on MCF7 breast, 50.6% in the experiment with HCT-116 colon, 39.6% with HCC-2998 colon and 40.5% in the experiment on KM12 colon.
For the molecule `COc1cc(C[C@H]2COc3cc(O)cc(O)c3C2=O)ccc1O`, the growth was 18.2% in the experiment with RPMI-8226 leukemia; 28.1% in the experiment on OVCAR-8 ovarian; 101% in the experiment on OVCAR-5 ovarian; 63.1% in the experiment on OVCAR-4 ovarian; 29.2% in the experiment with SK-OV-3 ovarian; 41.3% with IGROV1 ovarian. The growth in the experiment on OVCAR-3 ovarian is 14.1%; with HS 578T breast it was 13.7%; in the experiment on NCI/ADR-RES ovarian, 20.9%; in the experiment on T-47D breast it was 31.3%; with BT-549 breast, 27.8%; with MDA-MB-435 melanoma, -22.5% (active). The growth is 23.1% in the experiment with SW-620 colon; 22.6% with MCF7 breast; 12.6% in the experiment with HCT-116 colon; 88.2% in the experiment on HCC-2998 colon; 24.7% with KM12 colon.
Take `Nc1cc(C(=O)O)cc(-n2c(O)c(C=C3N=c4ccccc4=N3)sc2=S)c1`: the growth was 100% in the experiment on RPMI-8226 leukemia; 103% in the experiment on OVCAR-8 ovarian; 99% with OVCAR-5 ovarian; 101% with OVCAR-4 ovarian; 99.9% with SK-OV-3 ovarian; 86.8% in the experiment on IGROV1 ovarian. For the same molecule, the growth in the experiment on OVCAR-3 ovarian was 106%; with HS 578T breast it was 103%; in the experiment with NCI/ADR-RES ovarian, 103%; with T-47D breast, 95.2%; in the experiment with BT-549 breast it was 103%; with MDA-MB-435 melanoma, 103%. Besides, the growth in the experiment on SW-620 colon was 96.8%; in the experiment on MCF7 breast, 94.5%; in the experiment on HCT-116 colon, 99.4%; with HCC-2998 colon, 99.3%; in the experiment with KM12 colon, 103%.
As to `O=C1Nc2ccccc2/C1=N/N1C(=O)CN(CCCl)C1=O`, the growth in the experiment with RPMI-8226 leukemia was 101%; in the experiment on OVCAR-8 ovarian it was 100%; in the experiment on OVCAR-5 ovarian it was 103%; in the experiment on OVCAR-4 ovarian it was 118%; with SK-OV-3 ovarian it was 96.9%; in the experiment with IGROV1 ovarian it was 97.1%. The growth in the experiment on OVCAR-3 ovarian was 113%; in the experiment on HS 578T breast, 95.9%; in the experiment with NCI/ADR-RES ovarian it was 102%; in the experiment with T-47D breast, 102%; in the experiment with BT-549 breast, 111%; in the experiment on MDA-MB-435 melanoma, 98.9%. The growth in the experiment with SW-620 colon is 95.1%; in the experiment with MCF7 breast, 93.8%; in the experiment with HCT-116 colon it was 98.6%; in the experiment on HCC-2998 colon, 104%; in the experiment on KM12 colon it was 113%.
Take `COc1cc(/C=C/C(=O)c2cccc(-n3cc(-c4ccc(Cl)cc4)[nH]c3=O)c2)ccc1O`: the growth with RPMI-8226 leukemia is 5.06% (active); in the experiment with OVCAR-8 ovarian it was 46.5%; in the experiment on OVCAR-5 ovarian it was 91.4%; with OVCAR-4 ovarian it was 57%; in the experiment with SK-OV-3 ovarian it was 97.9%; in the experiment with IGROV1 ovarian it was -10.6% (active). Also, the growth is 3.36% (active) in the experiment on OVCAR-3 ovarian; 76.5% in the experiment on HS 578T breast; 35.4% with NCI/ADR-RES ovarian; 62.2% in the experiment on T-47D breast; 26.3% in the experiment on BT-549 breast; 21.4% in the experiment with MDA-MB-435 melanoma. The growth with SW-620 colon was 16%; in the experiment on MCF7 breast it was 9.8% (active); in the experiment with HCT-116 colon, 21.5%; with HCC-2998 colon, 66.8%; in the experiment on KM12 colon, 6.79% (active).
In the case of `COc1ccc2c(O)c(/C=C3\N=Nc4ncccc43)oc2c1C[C@@H]1CCNC[C@H]1F`, the growth was -4.16% (active) in the experiment with RPMI-8226 leukemia; -20.5% (active) in the experiment on OVCAR-8 ovarian; 17% in the experiment with OVCAR-5 ovarian; -37.8% (active) in the experiment on OVCAR-4 ovarian; 15% in the experiment on SK-OV-3 ovarian; -2.07% (active) with IGROV1 ovarian. Further, the growth was -17.9% (active) in the experiment on OVCAR-3 ovarian; -1.31% (active) in the experiment with HS 578T breast; 1.39% (active) in the experiment with NCI/ADR-RES ovarian; 29.7% in the experiment with T-47D breast; -43.2% (active) in the experiment with BT-549 breast; -9.87% (active) in the experiment with MDA-MB-435 melanoma. The growth with SW-620 colon is -6.3% (active); with MCF7 breast, -14.5% (active); in the experiment on HCT-116 colon it was -59.6% (active); in the experiment with HCC-2998 colon, -21.5% (active); with KM12 colon, -48.7% (active).
